Source: PubChem BioAssay (EPA / NIEHS)
Activity calls are given as the source filed them. How the source made its calls: active means hit-call score of the fitted dose curve at least 0.9, where 1 is the maximum; inactive means score below 0.9.

test: CCTE_Shafer_MEA_acute_interburst_interval_mean: CCTE's Neural Acute Assay for Mean Interburst Interval, Shafer Lab (AID 2284016);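 further: percent change of mean interburst interval versus each well's own pre-dose baseline; curves fitted for decrease in interburst interval relative to DMSO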
Procedure, shortened: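 Percent change in mean single-electrode interburst interval was calculated per well from 40 min recordings before and after compound (0.03-40 uM). Recordings were made at 37 C on rat cortical cultures at DIV 13 or 15, with spikes detected at 8x rms threshold.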

AC50, active:
C=CC(C)(O)CCC=C(C)C (stereo unspecified) 15 µM, Oc1c(Cl)cc(Cl)c(Cl)c1Cc1c(O)c(Cl)cc(Cl)c1Cl 0.122 µM, O=C(Nc1ccc2c(O)c(N=Nc3ccc(N=Nc4ccc(S(=O)(=O)O)cc4)cc3)c(S(=O)(=O)O)cc2c1)c1ccccc1 15 µM

outcome, inactive:
CC(CN=Cc1ccccc1O)N=Cc1ccccc1O (stereo unspecified), COCCc1ccc(OCC(O)CNC(C)C)cc1 (stereo unspecified), CCOC(=O)C(C#N)=C(c1ccccc1)c1ccccc1
